Inconclusive results are not listed. Where a call stands in place of a potency, no number is given. The source made the active and inactive calls. Calls come from the whole dose curve; as a rule, active = well fitted curve in the direction sought with a large enough effect in the signal ratio (not every such curve was filed as active); inconclusive = small, poorly fitted or top-dose-only effect, or a change in a side signal; inactive = no such curve, though single readings can be large or run the other way; the % refers to the signal ratio.
The compounds below were run against Inositol monophosphatase 1 (Rattus norvegicus) (UniProt P97697) (assay: Confirmation Assay for Identifying the Cell-Membrane Permeable IMPase Inhibitors). Details: CHO-M1 cells, carbachol-stimulated IP1 accumulation, HTRF ratio; series mostly up to 41.5 µM.
Chain of Inositol monophosphatase 1 (Rattus norvegicus) (P97697 whole entry, looked up): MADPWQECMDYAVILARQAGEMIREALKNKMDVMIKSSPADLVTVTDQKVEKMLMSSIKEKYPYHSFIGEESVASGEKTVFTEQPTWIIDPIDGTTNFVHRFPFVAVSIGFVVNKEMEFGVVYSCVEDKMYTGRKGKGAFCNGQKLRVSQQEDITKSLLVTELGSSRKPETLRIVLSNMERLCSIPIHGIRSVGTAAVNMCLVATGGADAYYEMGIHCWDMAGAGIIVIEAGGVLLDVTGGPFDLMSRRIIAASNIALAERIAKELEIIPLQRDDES
Description: NIH Chemical Genomics Center [NCGC] NIH Molecular Libraries Probe Production centers Network [MLPCN] MLPCN Grant: X01 MH082413-01 Assay Submitter (PI): Wei Zheng NCGC Assay Overview: Lithium has been widely used for the treatment of bipolar disorder. But lithium has a narrow therapeutic index and it can cause side effects such as thirst, weight gain, tremor, polyuria and memory problems. Although the mechanism for lithium action in treatment of bipolar disorder is still not fully understood, inhibition of inositol monophosphatase (IMPase) and the subsequent depletion of the inositol pool in living cells have been implicated as the primary therapeutic benefit of lithium therapy. Therefore, a selective IMPase inhibitor with reduced side effects might be a good drug candidate to replace lithium for the treatment of bipolar disorder. Several IMPase inhibitors have been discovered previously. However, they are not suitable for therapeutic use because of their poor cell membrane penetrability or oral bioavailability; the development of new cell-permeable IMPase inhibitors is needed. IMPase catalyzes the hydrolysis of inositol-1-phosphate (IP1) to release free inositol. Binding of an agonist to a Gq coupled GPCR results in the activation of PLC, which hydrolyzes the PIP2 to form inositol-1,4,5-trisphosphate (IP3) and diacyl glycerol (DAG). While DAG activates protein kinase C (PKC), IP3 triggers the elevation of intracellular free Ca2+. The IP3 is very rapidly inactivated by hydrolysis to IP2, IP1 and then inositol by a series of enzymes including IMPase. Free inositols are used for synthesis of PI and thus start another inositol cycle. To identify new cell-permeable IMPase inhibitors, we developed a cell-based IMPase assay in which the cytosolic IP1 is measured by a time-resolved fluorescence resonance energy transfer (TR-FRET) assay. In this assay, an IP1 specific antibody is used to detect the labeled IP1 tracer. When the cell lysate contains the elevated IP1 due to the inhibition of IMPase, the TR-FRET between the labeled antibody and IP1 tracer is disrupted resulting in a reduction in the total signal. Since the TR-FRET is used, this cell-based assay is a homogenous assay without cell wash and medium change that is suitable for assay miniaturization and HTS.
NCGC IMPase Assay Protocol Summary A Chinese hamster ovary (CHO) cell line stably expressing the M1 receptor (CHO-M1) was obtained from ATCC and maintained in F-12 Kaighn's media (Invitrogen, Carlsbad, CA, 21127) supplemented with 10 % FBS, 100 units/ml penicillin, 100 ug/ml streptomycin and 250 ug/ml geneticin at 37C, 5% CO2 in a humidified atmosphere. Before the assay, aliquots of cells were frozen and stored at -135C. The assay was performed in 1536-well format. Data are reported for both the ratio of the two emission wavelengths, and also for the component 'donor' channel, Em2=620. Data were normalized to the controls for basal activity (DMSO only) and 100% inhibition (18.4 mM LiCl). AC50 values were determined from concentration-response data modeled with the standard Hill equation. IMPase 1536-well assay protocol: (1) Plate 4 ul/well (2000 cells) of cell suspension from frozen CHO-M1 Cells in white, tissue culture treated 1536-well plates that are cultured at 37C, 5 % CO2 for 16 to 30 hours. (2) Add 23 nl/well of compound in DMSO solution. The final titration for each compound was between 0.6 nM and 46 uM. […]

| SMILES | Potency |
| --- | --- |
| [Li+] | 708 µM (active) |
| CNC(=O)c1ccc(NC(=O)/C=C/c2cccc(F)c2)cc1 | inactive |
| CC(C)(C)c1ccc(-c2nnc3sc(-c4ccccn4)nn23)cc1 | inactive |
| COc1ccc2oc(-c3ccccc3)c(C(N)=O)c2c1 | inactive |
| O=C(NCCCn1ccnc1)c1cc(-c2ccncc2)nc2ccccc12 | inactive |
| C[N+](C)(CCCCCC[N+](C)(C)CCCN1C(=O)c2cccc3cccc(c23)C1=O)CCCN1C(=O)c2cccc3cccc(c23)C1=O | inactive |
| CCc1c(C)nc2c(OC)cccc2c1SCCC(=O)O | inactive |
| CC1(C)Cc2c(ccc3ccccc23)C2=C(C(=O)N3CCCC3)C(=O)C(=O)N21 | inactive |
| CC(=O)C1=C(O)C(=O)N(Cc2ccco2)C1c1ccccc1F (stereo unspecified) | inactive |
| N#CC1=C(N)Oc2n[nH]c(-c3ccccn3)c2C1c1c(F)cccc1Cl (stereo unspecified) | inactive |
| COc1cccc(NC(=O)CN(C)C(C)C(=O)Nc2cc([N+](=O)[O-])ccc2Cl)c1 (stereo unspecified) | inactive |
| COc1ccc(/C=C2\CCCC3C2=NN(C(=O)c2ccco2)C3c2ccc(OC)c(OC)c2)cc1OC (stereo unspecified) | inactive |
| Cc1ccc(-c2c(C(=O)Nc3ccccc3C)c(C)[nH]c(=S)c2C#N)o1 | inactive |
| O=C(NC1CCS(=O)(=O)C1)C1C2CC3CC(C2)CC1C3 (stereo unspecified) | inactive |
| CCOC(=O)c1cc2c(=O)n3ccccc3nc2n(Cc2ccco2)c1=NC(=O)c1cccnc1 | inactive |
| COc1ccc(C2c3c(ncn(CCN4CCOCC4)c3=N)Oc3ccc4ccccc4c32)cc1OC (stereo unspecified) | inactive |
| O=P(O)(OCc1ccccc1)OCc1ccccc1 | inactive |
| N#CCN1CCC(c2cc(-c3ccco3)n[nH]2)CC1 | inactive |
| N#Cc1c(-c2ccc(Br)cc2)nc2n(c1=O)CCCS2 | inactive |
| O=C(CCC(=O)c1cccs1)NCc1cccnc1 | inactive |
| COc1ccc(N2CSC3=C(C#N)C(c4cccs4)CC(=O)N3C2)cc1 (stereo unspecified) | inactive |
